AmpC inh detg – blocks E. coli AmpC beta-lactamase in detergent assay; P00811; AID 485294; actives 0.041% (n = 370,000); AmpC hydrolysis of nitrocefin, absorbance 480 nm, 0.01% Triton; Potency, µM (highest dose often 114 µM), inactives show at the highest dose activity change, negative = inhibition, most hits filed as inhibitors;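 note: potency is the fitted concentration of half-maximal effect; 0% = no-compound wells and -100% = no-enzyme wells; nearly all actives have a fitted effect of over 25% in size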
Target sequence (P00811 whole entry, looked up): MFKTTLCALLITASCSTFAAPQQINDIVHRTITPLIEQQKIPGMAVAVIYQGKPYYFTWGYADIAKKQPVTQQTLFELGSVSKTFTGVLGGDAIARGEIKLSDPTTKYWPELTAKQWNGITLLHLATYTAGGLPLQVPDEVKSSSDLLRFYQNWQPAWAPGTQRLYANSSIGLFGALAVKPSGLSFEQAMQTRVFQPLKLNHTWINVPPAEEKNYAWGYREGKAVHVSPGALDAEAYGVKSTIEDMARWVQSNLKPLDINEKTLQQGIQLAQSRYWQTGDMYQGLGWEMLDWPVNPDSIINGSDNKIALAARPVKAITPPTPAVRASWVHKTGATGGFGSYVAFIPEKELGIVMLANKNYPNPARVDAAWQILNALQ
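AmpC (5.3 nM in the dispensed reagent) in 20 mM phosphate pH 7.0 with 0.01% (detergent screen) or 0.0001% Triton X-100 was preincubated with compounds for 15 min at room temperature. Nitrocefin was then added from an 800 uM solution, and hydrolysis was followed at 480 nm.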
NS1 inh – blocks influenza NS1 protein function | AID 2326 | Potency, µM (top dose mostly 46.1 µM), for inactives: at the highest dose activity, positive = more growth | actives 0.4% (n = 270,000); calls by dose curve; note: potency is the fitted concentration of half-maximal effect; actives are rising curves; nearly all actives have a fitted effect of over 50% in size
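S. cerevisiae expressing influenza A NS1, grown in glucose, washed, then diluted 1:100 into pH 6.0 -URA galactose medium with 23 nl compound. Growth recovery read as OD600; NS1-free strain serves as control.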
AmpC inh no detg – blocks E. coli AmpC beta-lactamase in detergent-free assay | actives 0.52% (n = 330,000) | AmpC nitrocefin hydrolysis, absorbance 480 nm, 0.0001% Triton | AID 485341 | Potency, µM (doses to about 57.1 µM), inactives show top-dose activity change, negative = inhibition, actives largely listed as inhibitors;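 note: potency is the fitted concentration of half-maximal effect; plate controls were no compound for no effect and no enzyme for full effect; nearly all actives have a fitted effect of over 20% in size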
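AmpC (5.3 nM in the dispensed reagent) in 20 mM phosphate pH 7.0 with 0.01% (detergent screen) or 0.0001% Triton X-100 was preincubated with compounds for 15 min at room temperature. Nitrocefin was then added from an 800 uM solution, and hydrolysis was followed at 480 nm.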
Shiga toxin inh – inhibitors of Shiga toxin in Vero cells | actives 9.2% (n = 290,000) | inhibition, % at 38.7 µM | Vero cells, Shiga toxin protein synthesis inhibition reporter; in the data active = inhibition mostly above about 28%, no sharp cut-off; inactive = mostly below about 43%; note: 0% is about no effect
Cycloheximide cs – counter-screen for Shiga toxin inhibitors: cycloheximide protein synthesis inhibition; cell reporter, cycloheximide protein synthesis inhibition counterscreen; max response, %; actives 12% (n = 300,000); in the data active = max response mostly above about 13%, no sharp cut-off; inactive = mostly below about 14%; note: read at 38.3 µM for the half of the compounds with a filed dose; 0% is about no effect
Active calls of the source: *; ? = inconclusive; / = not tested or not shown; ! = not active in a repeat. The entries come from a sample that favours hits as a whole. Unless noted, calls come from the whole dose curve; as a rule, active = well fitted curve in the direction sought with a large enough effect; inconclusive = small, poorly fitted or top-dose-only effect, or another doubt; inactive = no such curve, though single readings can be large; an effect the other way counts as inactive or inconclusive.

SMILES	AmpC inh detg	NS1 inh	AmpC inh no detg	Shiga toxin inh	Cycloheximide cs
CN(C(=O)c1cccnc1)c1nnc(-c2cnccn2)s1	?	4.4%	-9.4%	45.1	26.8*
CC1OC(Nc2cccc3ccccc23)C(O)C(O)C1O (stereo not given)	-15.7%	-4.6%	-16.9%	-11.6	-1.5
O=C(Nc1ccc(C(=O)N2CCCC2)cc1)c1ccc2c(c1)OCO2	?	-1.3%	-20.3%	36.0	27.1*
COc1cccc(C(=O)N2CCN(c3ccccn3)CC2)c1	-5.2%	19.2%	-5.2%	/	-2.1
CCCn1nc(NC(=O)c2cccc(Cl)c2)c2cc3cccc(C)c3nc21	12.2%	/	/	/	/
Cc1sc(-n2c(C)cc(/C=C3\SC(=S)NC3=O)c2C)c(C#N)c1C	-5.8%	-23.1%	14.1µM*	31.9	27.0
O=C(Nc1ccc(F)cc1)OCCN1CCN(Cc2ccccc2)CCC1=O	-14.0%	-29.2%	25.2%	22.4	11.3*!
COc1ccc(N=CC2=C(O)c3ccccc3C2=O)cc1	-9.1%	-2.8%	-13.0%	107.3*	23.7*
N#C/C(=C\c1ccc(-c2ccc(C(=O)O)cc2)o1)c1nc2ccccc2[nH]1	-6.6%	0.0%	-20.5%	-7.2	7.8
O=C(Nc1ccccc1)Nc1ccc2ocnc2c1	-18.4%	/	-25.6%	67.2*	42.1*
CCCCN(CC)C(=O)c1cc2cc3ccc(Cl)cc3nc2o1	1.0%	0.0%	57.0%	63.8*	33.2*
COc1ccc(OC)c(NC(=O)/C=C/c2ccc(S(=O)(=O)N3CCOCC3)cc2)c1	?	/	38.3%	/	/
N/C(=N\OC(=O)c1cccs1)c1cccc([N+](=O)[O-])c1	-5.6%	/	-9.1%	84.6*	36.0*
O=C(CSc1nnc(-c2ccccn2)o1)Nc1ccc(F)cc1	?	-9.0%	-0.5%	24.5*	10.4
C/C(CC(=O)N1CCN(C=O)CC1)=N\NC(=O)c1ccc(Cl)cc1	5.2%	-5.7%	-14.7%	30.6	10.8*
N#Cc1c(Sc2ncc(C(F)(F)F)cc2Cl)nsc1C/C=N\OCc1ccccc1Br	4.7%	20.9%	?	11.8	3.6
CC(C)Oc1ccc(C(=O)NC(=S)N2CCOCC2)cc1	?	-10.9%	-19.3%	45.0*	31.6*
Cc1cc(NC(=O)CCC(=O)N(CC(=O)NC2CCCC2)c2ccccc2)no1	?	-1.6%	-12.2%	-2.6	0.7
CCOC(=O)c1cc(C(=O)OCC)c(=O)[nH]c1N1CCCCC1	-6.1%	/	-22.2%	4.2	-2.0
CCN(c1ncnc2c1cnn2-c1cccc(Cl)c1)C1CCCCC1	-7.4%	/	/	/	/
C/C(=N\N(C)C)C1=C(O)c2ccccc2C1=O	-3.7%	-18.6%	-14.2%	89.4*	29.2*
CC(C)(C)OC(=O)[C@H](C1N[C@@H](C(=O)O)C(C)(C)S1)N1C(=O)c2ccccc2C1=O (stereo not given in full)	/	-0.9%	/	/	/
CC(=O)N1CCCN(C(=O)c2ccc3nc(Cc4ccccc4F)oc3c2)CC1	2.5%	3.0%	77.1%	23.3	14.4*
CCOc1ccc(Nc2ncnc3c2nc2n3CCCCC2)cc1	17.1%	/	/	/	/
C#CC(C)(CC)NC(=O)c1cc2c(n(-c3ccc(Cl)cc3)c1=O)CC(C)(C)CC2=O (stereo not given)	-3.2%	/	/	/	/
SMILES	AmpC inh detg	NS1 inh	AmpC inh no detg	Shiga toxin inh	Cycloheximide cs
Cc1ccc(N2CCN(c3ccc(C)cc3)C(CC(=O)O)C2=O)cc1 (stereo not given)	-2.2%	15.7%	-28.5%	4.1	9.2*
COc1ccc(-c2cc3ccc(O)c(CN4CCCC(C)C4)c3oc2=O)cc1OC (stereo not given)	-3.3%	/	/	/	/
Cc1ccc(C2=CSC3=NCCN23)c(C)c1	-16.5%	4.8%	-19.8%	-19.5	-1.4
CC(/C=N/Nc1nc(C)cc(=O)[nH]1)=C\c1ccccc1	5.5%	/	-35.7%	59.8*	41.6*
CCn1c(=O)c2ccccc2n(Cc2cccc([N+](=O)[O-])c2)c1=O	-2.5%	-4.1%	42.2%	-5.8	0.3
CC1(C)O[C@H]2[C@@H](O1)[C@@H](C(=O)Nc1ccc(F)c(F)c1)O[C@@H]1OC(C)(C)O[C@@H]12	8.0%	/	/	/	/
COc1cccc(/C=C/C(=O)c2ccc(C)c([N+](=O)[O-])c2)c1	1.6%	-7.4%	-23.9%	11.7	4.8
CCOC(=O)Cc1ccc(NC(=O)c2ccccc2Br)cc1	1.2%	-6.8%	-7.8%	36.8	19.0*
CCn1cc(C(=O)OCc2ccccc2)c(=O)c2ccc(C)nc21	?	-32.1%	-8.5%	-1.5	1.5
N/C(=N\OC(=O)COc1ccccc1)c1ccccn1	-11.1%	-11.2%	-3.5%	65.7*	33.9*
COc1ccc(-c2noc(CSc3nc(N)cc(=O)[nH]3)n2)cc1	-2.6%	5.0%	-28.3%	32.5	8.0*
